# Test results from the supplement of paper PMC6555819.
# Key:
# Test in all cases: PBM binding z-score (relative to random genomic background probes); higher = stronger binding; sequences stand for … in GC…GCGATTGACAGCGTAGAATGAAGG
# [1] = test system: FXR:RXRa (NR concentration 270 nM, RXRa partner concentration 90 nM)
# Method in brief: (§1)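 Ligand-free nuclear receptor dimers were applied to custom Agilent 4×180K protein-binding microarrays whose double-stranded probes carried direct-repeat seeds, single-nucleotide variants, half-site ablations and random human genomic background sequences in 34-nt variable regions. Incubation lasted 1 h. Binding z-scores were computed against the random background probes from regression-normalized fluorescence.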
# [2] = test system: LXRa:RXRa (NR concentration 270 nM, RXRa partner concentration 90 nM)
# Method in brief: as §1
# [3] = test system: LXRa homodimer (NR concentration 270 nM)
# Method in brief: as §1
# [4] = test system: LXRb:RXRa (NR concentration 270 nM, RXRa partner concentration 90 nM)
# Method in brief: as §1
# [5] = test system: LXRb homodimer (NR concentration 270 nM)
# Method in brief: as §1
# [6] = test system: PPARa:RXRa (NR concentration 270 nM, RXRa partner concentration 90 nM)
# Method in brief: as §1
# [7] = test system: PPARg:RXRa (NR concentration 180 nM, RXRa partner concentration 90 nM)
# Method in brief: as §1
# [8] = test system: PPARg:RXRa 270nM:90nM, anti-RXR (NR concentration 270 nM, RXRa partner concentration 90 nM)
# Method in brief: as §1
# [9] = test system: PPARg:RXRa 30nM:10nM, anti-RXR (NR concentration 30 nM, RXRa partner concentration 10 nM)
# Method in brief: as §1
# [10] = test system: PPARg:RXRa 90nM:30nM, anti-RXR (NR concentration 90 nM, RXRa partner concentration 30 nM)
# Method in brief: as §1
# [11] = test system: PPARg:RXRa DBDmut IVT, anti-RXR (DBD mutation: RXRa K156A/R161A, NR concentration 270 nM, RXRa partner concentration 90 nM)
# Method in brief: as §1
# [12] = test system: PPARg:RXRa IVT, anti-PPARg (NR concentration 270 nM, RXRa partner concentration 90 nM)
# Method in brief: as §1
# [13] = test system: PPARg DBDmut:RXRa IVT, anti-PPARg (DBD mutation: PPARg1 K132A/R137A, NR concentration 270 nM, RXRa partner concentration 90 nM)
# Method in brief: as §1
# [14] = test system: PPARg DBDmut IVT, anti-PPARg (DBD mutation: PPARg1 K132A/R137A, NR concentration 270 nM)
# Method in brief: as §1
# [15] = test system: PPARg homodimer (NR concentration 180 nM)
# Method in brief: as §1
# [16] = test system: PXR:RXRa (NR concentration 270 nM, RXRa partner concentration 90 nM)
# Method in brief: as §1
# [17] = test system: PXR homodimer (NR concentration 270 nM)
# Method in brief: as §1
# [18] = test system: RARa:RXR (NR concentration 270 nM, RXRa partner concentration 90 nM)
# Method in brief: as §1
# [19] = test system: RARa homodimer (NR concentration 270 nM)
# Method in brief: as §1
# [20] = test system: RARb:RXRa (NR concentration 270 nM, RXRa partner concentration 90 nM)
# Method in brief: as §1
Sequence,PBM binding z-score [1],PBM binding z-score [2],PBM binding z-score [3],PBM binding z-score [4],PBM binding z-score [5],PBM binding z-score [6],PBM binding z-score [7],PBM binding z-score [8],PBM binding z-score [9],PBM binding z-score [10],PBM binding z-score [11],PBM binding z-score [12],PBM binding z-score [13],PBM binding z-score [14],PBM binding z-score [15],PBM binding z-score [16],PBM binding z-score [17],PBM binding z-score [18],PBM binding z-score [19],PBM binding z-score [20]
TCTAGTTGGTCAACGGTCACACACTCGAAATGCG,0.705,0.745,0.892,1.04,0.0272,2.38,3.99,5.35,4.78,5.32,2.4,2.99,0.499,0.932,1.48,0.697,0.127,0.78,1.23,2.31
ATATGTCGGTTAAGGGTCATTCAGGTTGGTTCGC,4.54,4.44,3.12,4.03,1.48,5.44,8.83,8.47,7.13,9.33,2.75,4.81,2.12,1.06,3.13,5.03,2.46,4.78,2.84,3.31
GGAACGAGGGCAAAGTTGATACCATCTGTCGACG,1.54,1.06,0.172,1.17,-0.157,4.04,6.72,6.85,6.52,7.6,3.89,3.91,0.382,-0.0769,0.593,1.61,0.644,2.09,0.0395,2.42
TCTGCTAGGTCAACTATGGTCAGCTAATCTGCTA,4.09,3.35,0.302,2.35,0.258,3.65,2.72,3.29,2.15,2.81,3.77,4.24,0.825,0.277,1.55,2.47,-0.42,2.76,0.288,4.38
GCTAGAAGGCCATTTGGGTCACTCAATGACGGGC,0.421,0.146,-0.572,0.474,-0.706,1.49,0.807,0.44,-0.268,-0.245,1.13,1.97,-0.158,-0.532,0.149,1.19,1.2,1.08,-0.572,2.2
TCATATAGGTAAAGATGAAAGTCGAACGATATGA,0.255,0.326,-0.224,0.183,-0.264,0.972,1.38,2.08,3.79,3.02,3.2,1.97,1.28,0.63,-1.18,-0.0573,-0.0684,0.268,0.0923,0.318
CCTTACGGGTCACTGACAGGTTATCGCATTTGGA,5.35,4.35,0.422,3.38,0.0444,5.12,4.53,4.36,1.04,2.96,3.47,3.69,0.381,0.623,2.57,3.78,-0.364,4.93,0.262,4.06
CGAACTAGGTCAAGGGCAGTGAATCTCCGCACGC,3.56,2.14,-0.0571,1.21,-0.428,4.64,8.03,6.75,4.74,6.89,7.67,8.29,1.07,0.971,1.46,1.14,-0.131,1.86,-0.096,4.13
ACTTACGGGTCAACGAGGTAATAGCACGCGTATA,6.86,4.42,0.29,3.61,0.727,5.72,5.56,5.53,2.48,4.37,3.55,4.22,1.27,1.43,2.86,3.81,0.484,4.62,0.585,4.15
CCTTACGGGTCACGAGGTTATAGAACGACGAGCG,6.7,4.58,0.451,4.12,-0.0451,6.16,7.18,6.91,3.33,5.23,4.22,5.47,0.77,0.157,2.71,4.54,0.292,6.07,0.736,4.73
TCTTGTCGATCAAGCAGGTTAAGAAAGCCTGAGT,-0.117,0.258,-0.542,0.373,-0.662,0.754,-0.443,1.21,2.65,1.95,0.974,0.231,-0.395,0.403,-0.519,0.505,-0.0537,0.33,-0.429,0.222
TAGCCTAGGTCATTGGTCCAGTATAGTACGCATC,3.97,3.31,1.33,2.7,0.535,3.56,2.48,2.55,0.941,2.27,2.05,2.93,0.413,0.614,1.51,1.76,0.043,2.39,0.179,3.58
AAAATGAGGTTATACGTAGATCAGGGAAGAAAGT,2.34,2.36,0.225,1.87,0.19,3.52,2.69,2.4,1.33,1.9,4.62,3.11,2.19,1.29,0.818,1.37,0.994,1.99,0.921,1.56
ACAGACAGGGGATGAAGGTAACTCAGGCTATCAT,0.0429,-0.217,-0.0262,0.454,0.563,0.414,0.8,-0.0093,-0.0639,-0.0825,-0.0159,0.23,0.918,0.962,0.411,0.126,0.556,-0.0712,0.0686,0.299
ATACTAAGGTGATCGTGAGGTCGTTGATACTAAC,2.4,2,0.85,1.55,0.314,2.07,0.615,0.774,0.762,0.566,1.4,1.73,0.74,1.39,1.65,3.74,1.93,2.88,0.716,1.77
TCGAGTCGGTTAGGGGCATTCAGAATGGCGTCGA,0.0826,-0.161,-0.614,0.203,-0.666,0.491,-0.446,0.528,0.725,0.702,0.464,-0.15,-1.37,-1.74,-0.435,0.545,-0.165,0.325,-1.4,0.501
CATCAAAGTTCAACTAAGGTAACGTAAAGCACGC,7.36,6.82,5.03,4.54,3.07,5.03,3.96,4.67,2.12,3.32,0.365,1.94,1.26,1.35,3.92,5.93,5.95,4.5,3.5,5.37
CCTTACGGGTCACTCCAGGTTATAGAATCGGAGT,5.18,7.67,1.89,5.43,0.287,4.4,3.31,3.8,1.18,2.56,2.67,3.47,1.31,0.0238,1.95,5.29,0.455,4.11,0.74,3.68
AGAATGAGGTTACCCAAGATCAGGGAAACGCTTG,1.63,5.76,-0.558,2.48,-0.333,3.05,2.29,2.2,0.837,1.49,3.03,2.92,1.56,1.21,0.367,1.58,-0.185,2.03,-0.0633,1.82
CTTAGCAGGCCAATCTGGGTCACTCAAGGCTTGA,0.29,1.18,-0.362,0.386,-0.93,3.08,2.4,2.51,-0.0201,1.43,4.54,5.41,1.49,-0.595,0.867,0.661,-0.63,1.8,-0.332,1.46
AGAACGAGGGCAATGAGTTGATACCACGGGTGGC,0.296,0.211,-0.493,-0.174,-0.279,1.36,1.5,0.94,-0.0193,0.369,3.03,2.47,0.451,0.33,0.443,1.66,5.24,0.38,-0.193,2.19
ATCGAAAGGTCGTGAGCTGAGTATACAGAAAGGC,4.79,3.91,0.0249,3.03,0.117,4.86,3.35,4,1.23,2.6,-0.173,1.49,0.42,0.76,1.16,2.75,0.0585,3.56,-0.0844,3.76
CGTCAAAGTGCAACTAAGGTAACGTAAAGCACGC,0.888,0.803,-0.122,0.5,-0.623,1.29,0.842,0.685,0.0299,0.977,0.000169,0.492,-0.123,-0.228,0.0705,1.55,0.00934,2.04,-0.027,2.07
CCTAGCTGGCCAGGGTCACTCAAGCATTTCGCTT,1.96,1.65,-0.664,1.94,-1.02,2.99,-0.0183,1.17,-0.834,-0.172,-0.189,-0.187,-0.962,-0.97,0.811,2.53,-0.342,3.04,-0.133,2.35
GCTCGGAGCACAAGGTCAGAGCTTTGTCCGTAGA,1.22,1.42,-0.454,0.993,-1.38,2.34,0.273,1.03,-0.387,0.2,0.516,0.181,-1.55,-1.25,0.0109,1.7,-0.525,1.75,-1.06,2.63
TAGCCTAGGTCATGGGCCAGTAAACCACGCGAAC,4.54,3.68,0.175,2.43,-0.182,4.46,3.46,3.97,1.13,2.88,1.71,3.46,0.0624,0.0351,1.25,1.83,-0.321,2.72,-0.171,3.98
CATACATGGTCAGCTAGGCCAGAGTAGGGACGGC,-0.504,-0.26,-0.736,-0.962,-0.25,-1.12,0.342,-0.789,-0.741,-0.753,-0.304,0.125,0.136,-0.418,-0.795,-0.724,-0.583,-0.808,0.055,0.8
TCGAGTAGGTTAGTCGGCGCATTCAGCCAACATA,-0.102,-0.169,-0.745,-0.439,-1.53,0.0972,-0.358,0.362,0.699,0.562,1.73,0.854,-1.61,-1.56,-0.687,-0.463,-0.787,-0.68,-0.479,-0.141
